Reference: PubChem BioAssay (EPA / NIEHS)
Where “and” joins values, the source holds several entries; their conditions need not be identical. Equal values may be shown once. Records with an inconclusive call do not appear. Where a structure was tested more than once in an assay, its records may differ in their call. Calls of active or inactive are those of the source. How the source made its calls: active means hit-call score of the fitted dose curve at least 0.9, where 1 is the maximum; inconclusive means response in the unintended direction; inactive means score below 0.9.

Assay: CCTE_Shafer_MEA_dev_LDH: CCTE's Lactate Dehydrogenase Assay for Cytotoxicity in the Neural Network Formation Assay, Shafer Lab (AID 2284068);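 further: exposure for twelve days from plating with re-dosing on DIV 5 and 9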
Procedure: CCTE_Shafer_MEA_dev assay is conducted using Axion Biosystems 48 well microelectrode array (MEA) plates and Maestro recording system. Each well of the MEA plate contains a grid of 16 microelectrodes embedded in the culture surface. Electrically active cells, such as neurons, can be cultured over the electrodes, and electrical activity in these cells can be recorded extracellularly. The spontaneous firing of neurons is captured from each electrode on a microsecond timescale providing both temporally and spatially precise data. […] The CCTE_Shafer_MEA_dev assay uses primary cultures of rat cortical neurons. Recordings are made on days post-plating 5, 7, 9 and 12. As these cultures mature over time, neural networks develop functional activity and form cohesive networks in which electrical activity can be highly coordinated. CCTE_Shafer_MEA_dev_LDH is 1 of 19 assay components of the CCTE_Shafer_MEA_dev assay. It measures the lactate dehydrogenase enzyme activity using spectrophotometry.Data from the assay component CCTE_Shafer_MEA_dev_LDH was analyzed into 1 assay endpoint. This assay endpoint, CCTE_Shafer_MEA_dev_LDH, was analyzed in the positive analysis fitting direction relative to DMSO as the negative control and baseline of activity. Using a type of viability reporter, loss-of-signal activity can be used to understand cell viability.
On the day prior to culture, each well was coated thoroughly with 150 uL of 0.05% polyethyleneimine (PEI, Sigma Cat P3143) in 50 mM HEPES (Sigma Cat H7523) at a pH of 8. The plate was incubated at 37C for one hour. PEI was rinsed out with 500 uL of sterile water three times. Plates were stored at 4C until the day of culture. This culture was plated at a seeding density of 1.5 x 10^5 cells/well on a 48-well MEA plate, prepared as described above. Cells were administered via a 25 uL media/laminin ([…]; Sigma Cat L2020-1MG) drop directly onto the microelectrode array, as adding the cells with the laminin results in better attachment than pre-coating with laminin. After 2 hours, an additional 475 uL of cortical media was added and the cells returned to the incubator. Exposure starts at day 0 of plating and is continued over twelve days of network development until the experiment is terminated. Cells are fed with fresh medium on DIV 5 and 9, following the recordings on those days. The entire volume of media in the well is exchanged and any vehicle or compound treatment is renewed. Complete details are found in OP-NHEERL/ISTD/SBB/TJS/2015-03-r0 (available on request, email shafer.tim@epa.gov). Measurement of the electrical activity is non-invasive, and recordings can be made from the same plate over multiple different days of the culture. In cortical neurons, this allows for the measurement of extracellular action potentials over the period during which networks form in the MEA plate.
For O=C(Nc1ccccc1-c1ccc(Cl)cc1)c1cccnc1Cl, the AC50 was 50 µM (active) and the outcome was “inactive”.
With CC1(C)C(C(=O)OC(C#N)c2cccc(Oc3ccccc3)c2)C1(C)C (stereo not given) the AC50 was 17.8 µM (active).
In the case of C=C(C)CN(CC)c1c([N+](=O)[O-])cc(C(F)(F)F)cc1[N+](=O)[O-], the AC50 is reported as 14.5 µM (active).
For CC(C)(C)C(=O)C(Oc1ccc(Cl)cc1)n1cncn1 (stereo not given), the AC50 was 37.5 µM (active).
For CCN(CC)c1nc(C)cc(OP(=S)(OC)OC)n1, the AC50 was 29.2 µM (active).
With O=C1C2CC=CCC2C(=O)N1SC(Cl)(Cl)Cl (stereo not given) the AC50 was 15.9 µM (active) and 13.8 µM (active).
With COC(=O)N(C(=O)N1CO[C@@]2(C(=O)OC)Cc3cc(Cl)ccc3C2=N1)c1ccc(OC(F)(F)F)cc1 the AC50 was 7.61 µM (active).
With CCNC(=O)NC(=O)C(C#N)=NOC the outcome was “inactive”.
In the case of CCOP(=O)(OCC)Oc1nc(Cl)c(Cl)cc1Cl, the AC50 is reported as 610 nM (active) and 413 nM (active) and the outcome is reported as “inactive”.
For Cc1c(COC(=O)[C@@H]2[C@H](/C=C(\Cl)C(F)(F)F)C2(C)C)cccc1-c1ccccc1, the AC50 was 17.5 µM (active) and 11.2 µM (active).
With COP(=S)(OC)Oc1ccc([N+](=O)[O-])c(C)c1 the outcome was “inactive”.
For N#CN=C1SCCN1Cc1ccc(Cl)nc1, the outcome was “inactive”.
With COP(=S)(OC)SCn1nnc2ccccc2c1=O the AC50 was 22.7 µM (active).
In the case of CN/C(=N\[N+](=O)[O-])NCc1cnc(Cl)s1, the outcome is reported as “inactive”.
For CC1(C)C(C=C(Cl)Cl)C1C(=O)OC(C#N)c1cccc(Oc2ccccc2)c1 (stereo not given), the outcome was “inactive”.
For CC(C)=CC1C(C(=O)OCc2coc(Cc3ccccc3)c2)C1(C)C (stereo not given), the AC50 was 14.1 µM (active).
For CCOC(=O)C(C)OC(=O)c1cc(Oc2ccc(C(F)(F)F)cc2Cl)ccc1[N+](=O)[O-] (stereo not given), the outcome was “inactive”.
With CO/N=C(/C1=NOCCO1)c1ccccc1Oc1ncnc(Oc2ccccc2Cl)c1F the AC50 was 643 nM (active) and 858 nM (active).
In the case of CS(=O)(=O)c1ccc(C(=O)C2C(=O)CCCC2=O)c([N+](=O)[O-])c1, the outcome is reported as “inactive”.
For CCCN(CC)CC1COC2(CCC(C(C)(C)C)CC2)O1 (stereo not given), the AC50 was 0.168 µM (active).
In the case of COP(=O)(OC)O/C(C)=C/C(=O)N(C)C, the outcome is reported as “inactive”.
With CNC(=O)Oc1cccc2ccccc12 the AC50 was 15 µM (active) and 25.1 µM (active).
With CCSC(=O)N1CCCCCC1 the outcome was “inactive”.
